# BAZ2B block – inhibitors of human BAZ2B bromodomain; Potency, µM (top dose mostly 114 µM), without a hit: at the top dose activity change, negative = inhibition, usual class: inhibitors; actives 4.4% (n = 360,000); AID 504333; Q9UIF8; AlphaScreen BAZ2B-H3K14Ac peptide displacement; also: % is scaled to controls: 0 for no effect and ±100 for the full control effect; nearly all actives have a fitted effect of over 60% in size
#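 Inhibition is scored as reduced AlphaScreen emission. The BAZ2B/b-H3(5-23)K14Ac complex (50 nM each) in PBS pH 7.4, 0.01% Tween-20 meets compound (up to 110 uM) for 30 min at RT before bead addition.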
# Sfp PPTase inh – Sfp phosphopantetheinyl transferase inhibition; Potency, µM, without a hit: largest response in the series, negative = inhibition, actives largely listed as inhibitors; AID 1490; Biochemical Sfp PPTase activity, qHTS; Q9F4F7; actives 3.5% (n = 310,000);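 also: the enzyme is Sfp with the accession as filed and its product quenches rhodamine fluorescence; 0% = enzyme reaction without inhibitor and -100% = no enzyme wells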
#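 Buffer: 50 mM Hepes-Na pH 7.6, 10 mM MgCl2, 0.01% Nonidet P-40, 0.01% BSA. Enzyme 15 nM, pre-exposed to compound 15 min; substrates then added and fluorescence change tracked over 30 min.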
# JMJD2A Tudor – JMJD2A Tudor domain (human) inhibition; Potency, µM (doses to about 114 µM), for inactives: top-dose activity change, negative = inhibition, usual class: inhibitors; AlphaScreen JMJD2A-Tudor / H3K4me3 peptide binding; actives 4.4% (n = 390,000); O75164; also: % is scaled to controls: 0 for no effect and ±100 for the full control effect; nearly all actives have a fitted effect of over 50% in size
# PLK1 PBD inh – PLK1 (human) polo-box domain binding inhibition | P53350 | Plk1 PBD binding of FITC phosphopeptide, fluorescence polarization | Potency, µM, for inactives: max response, negative = inhibition, most hits filed as inhibitors | actives 2.8% (n = 360,000); also: series mostly up to about 57 µM; % is scaled to controls: 0 for no effect and ±100 for the full control effect; nearly all actives have a fitted effect of over 65% in size
# Target sequence (P53350 whole entry, looked up, the tested form may be a part): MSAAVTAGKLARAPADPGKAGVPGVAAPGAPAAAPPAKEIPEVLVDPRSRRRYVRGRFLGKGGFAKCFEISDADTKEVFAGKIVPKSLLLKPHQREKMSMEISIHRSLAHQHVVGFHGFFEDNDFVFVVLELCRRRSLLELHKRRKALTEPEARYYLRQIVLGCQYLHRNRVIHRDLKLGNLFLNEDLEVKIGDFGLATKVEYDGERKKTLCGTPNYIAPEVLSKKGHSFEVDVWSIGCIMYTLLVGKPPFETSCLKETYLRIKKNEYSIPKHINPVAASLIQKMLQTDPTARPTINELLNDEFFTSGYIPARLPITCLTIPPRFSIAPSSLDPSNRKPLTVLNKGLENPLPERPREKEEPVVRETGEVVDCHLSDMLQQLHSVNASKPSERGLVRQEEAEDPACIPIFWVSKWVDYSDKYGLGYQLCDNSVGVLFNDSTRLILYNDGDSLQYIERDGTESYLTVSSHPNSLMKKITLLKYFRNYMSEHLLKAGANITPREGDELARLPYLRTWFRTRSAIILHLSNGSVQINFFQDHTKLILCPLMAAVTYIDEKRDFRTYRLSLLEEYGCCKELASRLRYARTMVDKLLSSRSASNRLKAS
# G9a inh – G9a (human) methyltransferase inhibition; Q96KQ7; G9a H3K9 monomethylation, AlphaScreen, 2 h; Potency, µM (top dose mostly 102 µM), inactives show at the highest dose activity, negative = inhibition, usual class: inhibitors; actives 8.8% (n = 350,000); also: % is scaled to controls: 0 for no effect and ±100 for the full control effect; nearly all actives have a fitted effect of over 75% in size
#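 Using a bead-based AlphaScreen, monomethylated H3K9 product from 2 h room-temperature reactions (G9a 20 nM, peptide 500 nM, SAM 20 uM) was detected with 0.5 ug/mL rabbit anti-H3K9me1 antibody.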
# HP1b binding inh – inhibitors of HP1-beta chromodomain binding to methylated histone tails; Potency, µM (series often up to 114 µM), for the others: at the highest dose activity change, negative = inhibition, actives largely listed as inhibitors; actives 0.56% (n = 390,000); AID 540317; AlphaScreen HP1-beta / biotin-H3K9me3 peptide binding; P83916; also: nearly all actives have a fitted effect of over 70% in size
#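 AlphaScreen: HP1-beta (50 nM) preformed 30 min with biotin-H3(1-18)K9me3 peptide (50 nM) in PBS pH 7.4, 0.01% Tween-20. Compound added for 30 min at RT, then streptavidin donor/nickel chelate acceptor beads (10 ug/mL) for 30 min.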
# Numbers without * were called inactive; u = inconclusive; x = no result shown; [ ] = remark or other dose. A selection: hits, their analogues and other compounds. The true share with any hit is near 12%. Calls follow the shape of the dose curve; as a rule, active = well fitted curve in the direction sought with a large enough effect; inconclusive = small, poorly fitted or top-dose-only effect, or another doubt; inactive = no such curve, though single readings can be large; an effect the other way counts as inactive or inconclusive. Potency is read from the fitted curve at half-maximal effect.
SMILES,BAZ2B block,Sfp PPTase inh,JMJD2A Tudor,PLK1 PBD inh,G9a inh,HP1b binding inh
c1nc(NC2CC2)c2cc(-c3ccoc3)ccc2n1,x,u,x,x,7%[0.501 µM],x
COc1cc2c(cc1OC)CN(Cc1ccc(OC)c(C)c1OC)CC2,50µM*,0%,1.6µM*,-4%,u,-56%
Cn1c(SCC(=O)NCc2cccs2)nnc1-c1ccc(O)cc1,-1%,11%,u,24µM*,7%,-23%
CC1CCCCN1C(=O)COC(=O)CSc1ccc(C(N)=O)cc1[N+](=O)[O-] (centres undefined),x,x,-2%,-11%,x,45%
CC(C)OCC(O)CN1CCN(CCN2C(=O)c3cccc4cccc(c34)C2=O)CC1 (centres undefined),-19%[57.1 µM],1%,-25%,0%,u,24%
Cc1ccc(OCc2cc(C(=O)N3CC4C[C@@H]5CC3C[C@H](C4)C5)no2)cc1C,7%,-6%,-4%,4%,34%,26%
CCc1cccc2c(C(=O)CCl)c[nH]c12,0%,10%,-10%,24µM*,u,32%
Oc1c(C=C2N=c3ccccc3=N2)sc(=S)n1-c1ccccc1,10%,79µM*,-15%,-1%,-3%[59 µM],23%
Nc1nc(NC(=O)C(Cl)(Cl)Cl)nn1-c1ccccc1,8.9µM*,4%,25µM*,-8%,16%,11%
S=C(Nc1ccccc1Cl)N1CCCCC1,-1%,12%,-4%,-6%,9%[59 µM],30%
Cc1ccc(-c2nc3c(c(SCC(=O)N4CCOCC4)n2)Cc2c(CO)cnc(C)c2O3)cc1,u,3%,u,u,14µM*,30%
O=C(Cn1c(=S)[nH]c2ccccc21)c1ccccc1,-1%,-18%,u,-23%,3.5µM*,42%
O=C1c2ccccc2-c2nnc(-c3ccccc3)cc21,u,4%,-28%,-9%,5%[0.501 µM],18%
CCOc1ccccc1CN1CCNC(=O)C1CC(=O)NC1CCCCCC1 (centres undefined),-9%,1%,u,21µM*,u,18%
Nc1nc(C(=O)N2CCOCC2)nn1C(=O)c1ccc(Cl)cc1,-18%,5%,3%,u,35µM*,70%
CCCCCNC(=O)C(C#N)c1nc2ccccc2nc1N1CCCC1 (centres undefined),-11%,0%,-13%,-26%,u,64%
CCc1ccc(CNC(=O)Cn2nc(C)n3c(cc4cc(C)ccc43)c2=O)cc1,3%,x,-16%,x,9%[59 µM],15%
COc1cccc(-c2nnc(SCC(=O)OC(C)C)n2Cc2ccco2)c1,-4%,3%,-29%[11.4 µM],27µM*,40µM*,-13%
COc1cc(NC(=S)NCc2ccc(S(N)(=O)=O)cc2)c(OC)cc1Cl,u,-23%,-23%,-24%,35µM*,u
O=Cc1cc(N=Nc2cccc(C(=O)O)c2)ccc1O,u,-7%,-13%,-20%,u,9%
Cc1cc(S(=O)(=O)Nc2ccc(N3CCOCC3)cc2)ccc1Br,u,8%,u,-5%,40µM*,0%
O=C(NCc1ccco1)c1ccc(-c2ccc3nccn3c2)cc1,x,x,x,-12%,x,x
COc1ccc(CN(C(=O)/C=C/c2ccco2)C2CCS(=O)(=O)C2)cc1OC (centres undefined),u,50µM*,-15%,-18%,40µM*,23%
N/C(Cn1cncn1)=N\NC(=O)c1ccc(Cl)cc1Cl,-21%,0%,13µM*,-27%,8.9µM*,u
Cc1cccc(N(CC(=O)NC2CCCCC2)C(=O)Cn2nnc(-c3ccc(C)o3)n2)c1,-15%,1%,-17%,-8%,45µM*,11%
SMILES,BAZ2B block,Sfp PPTase inh,JMJD2A Tudor,PLK1 PBD inh,G9a inh,HP1b binding inh
CCOc1ccc(N2C(=O)CC(NCCc3ccc(S(N)(=O)=O)cc3)C2=O)cc1 (centres undefined),4%,2%,-11%,-3%,25µM*,45%
O=C(CSc1nc2c([nH]c3ccccc32)c(=O)n1-c1ccccc1)Nc1ccc2c(c1)OCCO2,2%,x,-15%,x,-3%[59 µM],22%[57 µM]
CC(=O)Nc1ccc(C(=O)/C=C/c2ccco2)cc1,56µM*,13µM*,u,0%,10µM*,-26%
CCn1nc(C(=O)OCC(=O)c2ccc(F)cc2)c2ccccc2c1=O,-22%,1%,-12%,-6%,40%[59 µM],38%
O=C(Cn1c(=O)n(-c2ccc(F)cc2)c(=O)c2sc3ccccc3c21)N1CCCC1,-17%,x,-20%,x,-21%[59 µM],10%
COc1cc(/C=C2\SC(=S)N(NC(=O)c3ccc(O)cc3)C2=O)ccc1O,40µM*,5%,u,42%,-47%[12.7 µM],56µM*
OC1(c2ccccc2)CN(c2ccccc2)C2=[N+]1CCS2 (centres undefined),40µM*,5%,-20%,-1%,-23%[59 µM],1%
CNc1nc(N/N=C/c2ccc([N+](=O)[O-])cc2)nc(Nc2ccccc2)n1,u,2%,u,27µM*,11%[59 µM],u
COc1cccc(Cn2c(=O)c(CCc3ccccc3)nc3cncnc32)c1,x,-6%,x,x,-3%[0.501 µM],x
C[C@](N)(C(=O)O)c1ccc(-c2nn[nH]n2)cc1,x,28µM*,x,x,x,x
CC(=O)OCCCn1c(C)[n+](C)c2cc(Cl)c(Cl)cc21,-30%,1%,32µM*,-12%,32µM*,-28%
COc1ccc(Oc2ncc3ncc(=O)n(C[C@H]4CCCO4)c3n2)cc1,x,-12%,x,x,2%[12.7 µM],x
CCc1nnc2n1N=C(c1ccc(Cl)cc1)CS2,0%,2%,-17%,-11%,-1%,33%

# Compound activity as filed in PubChem BioAssay.
